Drawing on PubChem BioAssay (NCI), this text covers growth for 40 molecules.

SMILES strings stand for the structures. The panel holds about 83,000 compounds, 20% with a hit somewhere; the sample as a whole holds those more often.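 Testing used 96-well plates and a 48-hour single-concentration exposure. Example: -40 means 40% of the starting cells died.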 A number with no mark means an inactive call. Calls of active or inactive are those of the source.

The test concerns T-47D breast. Briefly: NCI-60 one-dose screen, 48 h (100 = growth as untreated, 0 = no growth, -100 = all killed). To be noted: 10 µM. The method, then: Growth inhibition of the T-47D human tumor cell line is measured as a screen for anti-cancer activity. Cells are grown in 96 well plates and exposed to the test compound for 48 hours. Compounds are tested at a single concentration, which is 10^-5 M for most compounds. The reported endpoint is percent growth (GI% or GIPRCNT), where numbers from 0 - 100% represent growth inhibition, and numbers from -100% - 0 represent cell death. For example, a value of 40 represents 60% growth inhibition. A value of 0 means no net growth occurred over the course of the experiment. A value of -40 indicates 40% of cells at the beginning of the experiment died by the end of the experiment. A value of -100 means all cells are dead at the end of the experiment.
NCI-60 Human Tumor Cell Lines Screen was performed using the standard one-dose NCI protocol, which is described in more detail at https://dtp.cancer.gov/discovery_development/nci-60/default.htm.
Compounds with GIPRCNT values below 10 were considered active. Activity score was based on GIPRCNT using the following formula: […]
Score is 0 for GIPRCNT values of 100 or above, 50 for GIPRCNT values of 0, and 100 for GIPRCNT values of -100.
Take `CCCCC(CCCC)(S(=O)(=O)CC)S(=O)(=O)CC`: the growth was 101%.

Consider `Brc1ccc(SCN(CSc2ccc(Br)cc2)Cc2ccccc2)cc1`, for which the growth is 84.7%.

As for `O=C(N/N=C(\CS(=O)(=O)c1ccccc1)c1cc2cc(Br)ccc2oc1=O)c1ccccc1`, the growth was 94.1%.

As to `Cc1ccc2c(N/N=C\c3ccco3)cc(C)nc2n1`, the growth was 37.4%.

For the molecule `COc1ccccc1-n1c(SCc2cc(OC)c(OC)c(OC)c2)nc2ccc(Cl)cc2c1=O`, the growth was 43.9%.

Turning to `Cc1ccc(S(=O)(=O)N2CCc3ccc(O)c4c3C2CCc2ccccc2-4)cc1` (stereo not given), the growth is 94%.

For the molecule `O=C1C(N2CCOCC2)=Cc2cccc3cccc1c23`, the growth is 86.6%.

Consider `CCN1CCN(c2nc3ccccc3c3c(=O)c4cc(F)ccc4sc23)CC1`, for which the growth is 65.1%.

Turning to `COC(=O)c1c2c(c(C)[n+]([O-])c1C)C(=O)C=C(NCc1ccc(F)cc1)C2=O`, the growth is -41.1% (active).

For `COc1ccc(-c2[nH]ncc2Nc2cc(OC)c(OC)c(OC)c2)cc1`, the growth is 18%.

For the molecule `Cn1c(=O)c2c(-c3ccccc3F)n(-c3ccc4c(c3)OCO4)cc2n(C)c1=O`, the growth was 81.3%.

Regarding `Cc1nn(-c2ccccc2)c2nc3nc4c(c(N)c3c(-c3ccc(Cl)cc3)c12)CCC4`, the growth is 102%.

Consider `CCC12CCC3c4ccc(O)cc4CCC3C1CC(O)C2O` (stereo not given), for which the growth is 93.9%.

For the molecule `COc1ccc(-c2nc3sc(C)nn3c2-c2nc3cc(C)c(C)cc3[nH]2)cc1`, the growth is 95.4%.

With `Clc1ccc(C2=Nc3cccc4cccc(c34)N2)cc1Cl`, the growth was 42.2%.

As to `COc1cccc2c(=O)c3c(sc12)c(NCCN(C)C)nc1ccccc13`, the growth is 61.3%.

Turning to `O=C(Nc1ccc(F)cc1)c1ccc(C(=O)Nc2ccc(F)cc2)cc1`, the growth is 99.1%.

In the case of `COC(=O)CCC(=O)c1ccccc1`, the growth is 102%.

Turning to `CC(C)OC1=C(Cl)C(=O)c2ccccc2C1=O`, the growth was -24.6% (active).

On to `COC(=O)c1c2c(c(C)[n+]([O-])c1C)C(=O)C=C(NCc1ccc(F)c(Cl)c1)C2=O`, for which the growth is -41.9% (active).

On to `CC(C)(C)[Si](C)(C)OC1[C@@H](CNC(=O)NC(=O)CCl)O[C@@H](n2cnc3c(N)ncnc32)[C@H]1O[Si](C)(C)C(C)(C)C` (stereo not given in full), for which the growth was 13.5%.

For the molecule `COc1ccc(-c2nc(Nc3ccc(F)cc3)nc(Nc3ccc4c(c3)nc(C)n4Cc3ccccc3)n2)cc1`, the growth was 11.5%.

Take `Cc1cc(O)cc2c1[C@H]1CC[C@]3(C)[C@@H](O)CC[C@H]3[C@@H]1C=C2`: the growth was 96.5%.

Regarding `O=C(CC(O)c1ccccc1)Nc1ccccn1` (stereo not given), the growth is 94.1%.

In the case of `Cc1cccc2c(=O)c3c(sc12)c(NCCCN)nc1ccccc13`, the growth was 43.9%.

For the molecule `COc1cc(C(F)(F)F)ccc1-c1cc(-c2ccc(F)cc2)n[nH]1`, the growth was 62.7%.

As for `Cc1nc(NN)c([N+](=O)[O-])c(NN)n1`, the growth is 103%.

As for `O=C1NC(=O)C2(CCCC2C(=O)O)N1` (stereo not given), the growth is 106%.

In the case of `O=c1nc(NO)[nH]c(=O)n1Cc1ccc(F)cc1`, the growth was 97%.

As for `FC(F)(F)c1cc(CNc2nc(Cl)ncc2Br)cc(C(F)(F)F)c1`, the growth is 82.1%.

For `COc1ncc(F)c(OC)n1`, the growth was 104%.

For `CC(=O)c1cc(C)c(OC(=O)c2ccccc2)c(C)c1`, the growth was 74.9%.

With `CCN1CCN(C(=S)SCC(=O)Nc2nc3ccc(OC)cc3s2)CC1`, the growth was 86.6%.

`COc1ncnc2c1ncn2C/C(Br)=C(\Br)CCl`: the growth is 1.25% (active).

In the case of `CN1CCc2c(c3ccccc3c3ccccc23)C1`, the growth was 55.5%.

Turning to `NC(=O)c1nc2c([nH]c1=O)CCCC2`, the growth is 92.7%.

Turning to `CCN(CC)CCCNc1ccc(C)c2sc3ccccc3c(=O)c12`, the growth was 43.7%.

In the case of `CC[Si](CC)(CC)OC1[C@@H](O[Si](CC)(CC)CC)[C@@H](CNC(=O)NC)O[C@H]1n1cnc2c(NC(=O)Nc3ccccc3)ncnc21` (stereo not given in full), the growth was 89.8%.

For the molecule `COc1ccc(-n2ncc3c4nc(OC)c(S(=O)(=O)c5ccccc5)cc4ccc32)cc1`, the growth was 57%.

In the case of `Oc1cccc(Nc2nc(-c3ccccn3)cs2)c1`, the growth was 87.3%.
